Bioassay records (PubChem)
Most compounds without a hit are left out; they make up all but 7.7% or so of the library.
FBPA Giardia inh – Giardia lamblia aldolase inhibition | purified Giardia FBPA | A8B2U2 | 290,000 compounds, 0.71% hits | Potency, µM (doses to about 59.6 µM), inactives show at the highest dose activity, negative = inhibition, hits mostly inhibitors | AID 2451; further: potency means the concentration at half of the fitted maximal effect; nearly all actives have a fitted effect of over 55% in size
Target sequence (A8B2U2 whole entry, looked up): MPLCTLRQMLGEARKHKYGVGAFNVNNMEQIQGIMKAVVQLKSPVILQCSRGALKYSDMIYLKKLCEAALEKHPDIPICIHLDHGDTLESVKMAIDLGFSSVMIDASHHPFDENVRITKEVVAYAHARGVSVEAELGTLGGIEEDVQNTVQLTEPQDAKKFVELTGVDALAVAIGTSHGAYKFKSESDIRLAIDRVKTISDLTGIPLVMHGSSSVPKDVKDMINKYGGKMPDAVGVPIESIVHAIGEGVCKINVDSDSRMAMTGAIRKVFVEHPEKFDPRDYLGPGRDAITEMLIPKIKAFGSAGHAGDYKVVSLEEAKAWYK
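40 nM FBPA preincubated 10 min at RT with compound (up to 57.5 uM final), then substrate plus GAPDH/TPI/NAD/arsenate coupling and diaphorase/resazurin added. Fluorescence read after 20 min at RT, 525/598 nm.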
FMDV inh – foot and mouth disease virus antiviral activity; FMDV antiviral cell-based qHTS; Potency, µM (doses to about 57.9 µM), without a hit: top-dose activity change, negative = inhibition, actives largely listed as inhibitors; 410,000 compounds, 1.2% hits; calls by dose curve; tested in HEK293T cells; further: read-out not given here; potency means the concentration at half of the fitted maximal effect; nearly all actives have a fitted effect of over 45% in size
Sm TGR inh – S. mansoni TGR enzyme inhibition; 360,000 compounds, 3% hits; purified TGR, DTNB reduction, TNB absorbance 405 nm; Potency, µM (series often up to 114 µM), without a hit: at the highest dose activity change, negative = inhibition, usual class: inhibitors; AID 485364; further: potency means the concentration at half of the fitted maximal effect; nearly all actives have a fitted effect of over 60% in size
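TGR 20 nM + NADPH 100 uM (dispensed conc.), cpd preinc 15 min RT; start with NADPH (500 uM addition) then DTNB (15 mM addition). Kinetic TNB absorbance, 405 nm filter. Four-parameter Hill fit across titration.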
RE007 growth inh – less growth of the S. pombe RE007 Vpr strain; S. pombe RE007 Vpr strain, BacTiter-Glo ATP luminescence, 24 h; Potency, µM (top dose mostly 92.2 µM), for the others: at the highest dose activity change, negative = less growth, most hits filed as inhibitors; 360,000 compounds, 0.21% hits; AID 651644; active means well fitted falling curve with a large enough effect; inconclusive means small, poorly fitted or top-dose-only effect; inactive means no such curve, though single readings can be large or run the other way; further: potency means the concentration at half of the fitted maximal effect; nearly all actives have a fitted effect of over 50% in size
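Fission yeast RE007 carrying one integrated HIV-1 vpr copy, seeded at OD 0.01 in PMG+AL medium with 23 nL pinned compound. Grown 24 h at 30 degrees; viability read by BacTiter-Glo luminescence after 5 min.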
Tb PYK inh – blocks Trypanosoma brucei pyruvate kinase | TbPYK enzyme, Kinase-Glo Plus ATP luminescence, 45 min | Potency, µM (titrated, usually from 76.8 µM), for inactives: top-dose activity, negative = inhibition, actives largely listed as inhibitors | 410,000 compounds, 0.12% hits | AID 624173; further: potency means the concentration at half of the fitted maximal effect; nearly all actives have a fitted effect of over 50% in size
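T. brucei PYK with substrate was exposed to pin-transferred compounds across a concentration series, then started with 130 uM ADP (final). After 45 min at room temperature, Kinase-Glo Plus luminescence was read, normalized and curve-fitted.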
HCMV inh – inhibitors of human cytomegalovirus; HFF cells, HCMV-luciferase reporter, 72 h; active compounds read low; activity change, negative = inhibition, % at 57.5 µM; 410,000 compounds, 4.5% hits; in the data active means activity change below about -60%; inconclusive means no clear call, values can overlap the other calls; inactive means above about -39%
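Compounds were evaluated in HFFs infected with an HCMV luciferase reporter virus (MOI 1 PFU/cell). Luciferase in lysates collected 72 h post infection served as the replication measure.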
* marks the source's active call; other numbers are inactive results; ? = inconclusive; . = no result shown; [ ] = dose if it differs, or a comment. Unless noted, the call rests on the fitted dose curve; in most records, active means well fitted curve in the direction sought with a large enough effect; inconclusive means small, poorly fitted or top-dose-only effect, or another doubt; inactive means no such curve, though single readings can be large; an effect the other way counts as inactive or inconclusive. On the % scale 0 is the no-effect control and ±100 the full control effect.

SMILES | FBPA Giardia inh | FMDV inh | Sm TGR inh | RE007 growth inh | Tb PYK inh | HCMV inh
S=C(c1ccc(-c2ccccc2)cc1)N1CCOCC1 | 2% | 3% | 12% | -2% | -10% | -83*
COc1ccc(C(=O)CSc2nn3c(=O)c(C(C)(C)C)nnc3s2)cc1 | -2% | 14µM* | 29% | -6% | 0% | 44
Cc1nn(-c2ccccc2)c(Cl)c1C(=O)N1CCN(c2ncnc3c2cnn3-c2ccccc2)CC1 | -4% | 6.3µM* | -18% | 35% | -5% | -105*
CCN(CCCNC(=O)c1ccc(Sc2ccc(Cl)cc2)c(NC(C)=O)c1)c1cccc(C)c1 | . | -17% | 4% | . | 6% | 31
Cc1ccc(CNC(=O)CSc2ncc(S(=O)(=O)c3ccc(C)c(Cl)c3)c(=O)[nH]2)cc1 | . | -11% | 17% | . | 5% | -5
COc1ccccc1NS(=O)(=O)c1cccc(NC(=O)c2sc3ccccc3c2Cl)c1 | -3% | 14% | -2% | -20% | 5% | -68*
CCc1c(C2CC2)ncn1Cc1cccc(-c2ccccc2)c1 | . | ? | . | -29% | . | -99*
COc1ccc(C(=O)/C=C/c2cn(CC(O)CN3CCN(C)CC3)c3ccccc23)cc1OC (stereo unspecified) | -1% | -5% | 9% | -4% | -1% | -78*
O=C(NNC(=S)Nc1ccc(F)cc1)c1cccc([N+](=O)[O-])c1 | 6% | 27% | -9% | 6% | 1% | 42
CCc1ccc(-c2nc3c(c(SCc4ccc(F)cc4)n2)Cc2c(CO)cnc(C)c2O3)cc1 | . | -15% | 15% | . | 1% | -26
CCOC(=O)C1CCN(C(=O)c2ccccc2)c2scc(-c3ccccc3)c2C1=O (stereo unspecified) | . | 32µM* | . | -1% | 2% | ?
O=C1COc2ccc(C(=O)COC(=O)c3nc(Cl)ccc3Cl)cc2N1 | . | -20% | 14µM* | 8% | -5% | -14
Cc1ccc(NC(=O)c2ccc(-n3cccn3)c([N+](=O)[O-])c2)cc1C | -23% | -11% | 11µM* | -18% | -6% | 121
CCSc1nc2n(n1)C(c1ccc(C(=O)O)cc1)C(C(=O)Nc1ccccc1C)=C(C)N2 (stereo unspecified) | . | -1% | 7% | . | -18% | 10
c1ccc(Cn2ncc3c(N4CCCCC4)ncnc32)cc1 | -4% | -29% | 1% | -9% | 8% | 6
O=C(NCCS(=O)(=O)N1CCN(c2cccc(Cl)c2)CC1)C(c1ccccc1)c1ccccc1 | . | -8% | 8% | . | 0% | 11
COc1ccc(Nc2ncnc3c2cnn3Cc2ccc(C)cc2)cc1 | -11% | 28µM* | 10% | -3% | 0% | -39
CSCCC(NS(=O)(=O)c1ccc(Cl)cc1)C(=O)OCC(=O)NC1CC1 (stereo unspecified) | 2% | -1% | 18% | 2% | 6% | -20
COc1ccc(CC(=O)n2[nH]c(=O)ccc2=O)cc1OC | ? | -2% | 0.56µM* | 6% | 7.1µM* | 45
CC[C@@H](c1ccccc1)n1c(=O)n2n(c1=O)[C@H]1[C@H](O)[C@H]3O[C@H]3C(=O)[C@H]1CC2 | -3%[12.9 µM] | . | . | . | . | .
COc1ccc2ccccc2c1CN1CCN(C(=O)c2ccccc2)CC1 | -15% | ? | 28µM* | -10% | -19% | 32
CCN(CC)c1cc2c(cc1F)c(=O)c(S(=O)(=O)c1cccc(C)c1)cn2C | . | 5% | 17% | . | 0% | -64*
Cc1ccc(C2C(C#N)=C(N)OC3=C2C(=O)CCC3)s1 (stereo unspecified) | -14% | 8% | 24% | 6% | -5% | 13
CN1C(=O)NC(=O)/C(=C\C=C\c2ccccc2[N+](=O)[O-])C1=O | ? | ? | ? | -5% | ? | -99*
Cc1ccc(S(=O)(=O)N2CCN(C(=O)COc3ccc(-c4nnco4)cc3)CC2)cc1 | 11% | -16% | 7% | 9% | -4% | 6
SMILES | FBPA Giardia inh | FMDV inh | Sm TGR inh | RE007 growth inh | Tb PYK inh | HCMV inh
COc1cccc(N2CCN(C(=O)C3CCN(S(=O)(=O)c4c(C)noc4/C=C/c4ccccc4F)CC3)CC2)c1 | . | -18% | 3% | . | -4% | -13
CC(C)(C(=O)NCc1ccccc1)n1cc(NC(=O)c2ccc3c(c2)OCO3)cn1 | . | . | . | . | . | 52
Cc1cc(=O)[nH]c(N/N=C/c2ccccc2Cl)n1 | -8% | 33% | 6% | 25% | -14% | 66
CS(=O)(=O)c1ccc(-c2nccc3[nH]nc(-c4cccc(F)c4)c23)cc1 | . | . | . | . | . | -15
CCOC(=O)Cc1ccc(NC(=O)c2ccc(C(C)(C)C)cc2)cc1 | -14% | 18µM* | 4% | -8% | -9% | -88*
COCCCNC(=O)CS(=O)Cc1nc(-c2cccc(OC)c2)oc1C (stereo unspecified) | 0% | 6% | 40µM* | 0%[3.69 µM] | . | 18
Cc1cc(S(=O)(=O)N(Cc2cccs2)Cc2ccccc2F)ccc1-n1cnnn1 | 0% | 30% | 1% | 15% | -2% | -64*
COC(=O)Oc1ccc(/C=N/NC(=O)CSCc2ccc(Cl)cc2)cc1OC | 3% | ? | -7% | -11% | 10% | -60*
CCn1cc(C(=O)NCCc2ccc(Cl)cc2)c(=O)c2cc(S(=O)(=O)N(C)C)ccc21 | -4% | 0% | -2% | 2% | -8% | 37
N#Cc1c(-c2ccco2)cc(C2CC2)nc1N | -22% | -15% | 10µM* | 1% | -8% | -22
O=C(N/N=C\c1ccc([N+](=O)[O-])s1)c1cncc(Br)c1 | -13% | ? | -24% | 4% | 2% | -100*
CCNC(=O)c1ccc(C)c(-n2c(C)nc3cccnc32)c1 | . | 3% | 6% | . | -12%[15.4 µM] | 0
O=C(CNC(=O)c1ccccc1F)OCC(=O)N1CCCCC1 | 2% | -16% | -12% | 5% | -11% | -62*
CCc1ccc(NC(=O)CSc2nc3c(sc4ccccc43)c(=O)n2CCCOC)cc1 | . | -4% | 2% | . | 4% | 10
